For some assays here: Measured potencies and affinities stand elsewhere.
Tests used:
Set-up in all cases: scale not given: direction of the effect not stated beside the values
[1] = molecular target: Protein translocase subunit SecA (Escherichia coli (strain K12)) (UniProt P10408); assay: Assay to Identify E. coli SecA ATPase Inhibitors; assay type: functional; conditions: 30 µM
[2] = molecular target: T1, Ubiquitin-activating enzyme e1, putative (Leishmania donovani (strain BPK282A1)) (UniProt E9BSI1); assay: Leishmania donovani Ubiquitin Activating Enzyme (LdE1); assay type: functional; conditions: 30 µM
T1 sequence (whole entry): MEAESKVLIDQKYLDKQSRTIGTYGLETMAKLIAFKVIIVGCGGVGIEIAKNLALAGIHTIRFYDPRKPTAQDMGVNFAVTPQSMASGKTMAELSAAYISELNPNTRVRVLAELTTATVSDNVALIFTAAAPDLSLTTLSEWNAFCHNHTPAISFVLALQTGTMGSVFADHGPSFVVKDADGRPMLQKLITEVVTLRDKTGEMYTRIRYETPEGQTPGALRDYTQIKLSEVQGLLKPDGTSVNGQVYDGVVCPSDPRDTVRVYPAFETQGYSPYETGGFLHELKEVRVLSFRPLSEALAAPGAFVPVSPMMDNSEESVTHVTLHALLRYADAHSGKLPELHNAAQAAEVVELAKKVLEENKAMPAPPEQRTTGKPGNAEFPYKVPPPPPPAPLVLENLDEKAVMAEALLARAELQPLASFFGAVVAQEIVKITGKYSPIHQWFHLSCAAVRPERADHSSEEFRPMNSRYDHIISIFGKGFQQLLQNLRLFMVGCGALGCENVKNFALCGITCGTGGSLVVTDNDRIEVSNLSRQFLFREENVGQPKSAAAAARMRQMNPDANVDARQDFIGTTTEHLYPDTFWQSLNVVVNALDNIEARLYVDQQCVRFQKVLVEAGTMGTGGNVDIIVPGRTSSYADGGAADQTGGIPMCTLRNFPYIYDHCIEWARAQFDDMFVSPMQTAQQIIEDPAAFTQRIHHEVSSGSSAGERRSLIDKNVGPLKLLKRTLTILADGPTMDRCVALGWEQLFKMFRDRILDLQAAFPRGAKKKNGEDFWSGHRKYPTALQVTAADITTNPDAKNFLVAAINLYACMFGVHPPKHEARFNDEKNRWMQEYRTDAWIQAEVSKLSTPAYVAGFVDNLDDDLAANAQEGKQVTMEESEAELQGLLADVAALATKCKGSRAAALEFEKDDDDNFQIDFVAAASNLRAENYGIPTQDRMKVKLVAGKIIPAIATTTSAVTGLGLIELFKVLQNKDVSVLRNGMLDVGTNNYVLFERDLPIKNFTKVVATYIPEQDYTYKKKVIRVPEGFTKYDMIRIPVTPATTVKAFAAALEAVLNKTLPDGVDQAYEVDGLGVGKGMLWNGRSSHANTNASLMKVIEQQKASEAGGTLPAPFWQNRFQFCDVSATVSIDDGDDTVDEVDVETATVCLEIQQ

[3] = molecular target: AMP-activated protein kinase, AMPK (Homo sapiens) (UniProt P54646+O43741+P54619+Q9UGJ0+Q9Y478+Q13131+Q9UGI9); assay: AMP-dependent Kinase enzyme assay. An in vitro enzyme assay that detects ADP turnover that is directly proportional to AMPK activity. This uses naive AMPK that is activated during the assay with MK-8722; assay type: functional; conditions: 30 µM
[4] = molecular target: Sialic acid-binding Ig-like lectin 9 (Homo sapiens) (UniProt Q9Y336); assay: Hs-Siglec9 ALPHAscreen SOP 20170721; conditions: 10 µM
Sialic acid-binding Ig-like lectin 9 (Homo sapiens), sequence (Q9Y336 whole entry): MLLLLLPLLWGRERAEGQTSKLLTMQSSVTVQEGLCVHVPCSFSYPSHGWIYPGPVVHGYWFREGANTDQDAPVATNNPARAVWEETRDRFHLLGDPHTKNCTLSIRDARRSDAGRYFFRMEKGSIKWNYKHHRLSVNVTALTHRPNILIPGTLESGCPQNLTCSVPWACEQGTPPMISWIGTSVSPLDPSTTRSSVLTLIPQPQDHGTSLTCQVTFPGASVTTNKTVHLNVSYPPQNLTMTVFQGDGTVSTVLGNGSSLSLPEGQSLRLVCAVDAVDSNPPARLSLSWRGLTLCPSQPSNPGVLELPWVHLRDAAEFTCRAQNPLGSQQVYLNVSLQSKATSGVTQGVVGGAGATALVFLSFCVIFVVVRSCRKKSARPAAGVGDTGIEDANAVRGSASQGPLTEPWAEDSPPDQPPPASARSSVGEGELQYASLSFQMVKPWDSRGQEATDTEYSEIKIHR

Trypanosoma cruzi = assay: Trypanosoma cruzi phosphomannomutase and mannose-1-phosphate guanylyltransferase assay; assay type: functional; conditions: 10 µM
[5] = molecular target: T2, Arginase-2, mitochondrial (Homo sapiens) (UniProt P78540); assay: in vitro enzyme assay to detect the production of urea directly proportional to the activity of Arginase II; assay type: functional; conditions: 33.3 µM; also: in the data most compounds retested in dose-response had high values
T2 sequence (whole entry): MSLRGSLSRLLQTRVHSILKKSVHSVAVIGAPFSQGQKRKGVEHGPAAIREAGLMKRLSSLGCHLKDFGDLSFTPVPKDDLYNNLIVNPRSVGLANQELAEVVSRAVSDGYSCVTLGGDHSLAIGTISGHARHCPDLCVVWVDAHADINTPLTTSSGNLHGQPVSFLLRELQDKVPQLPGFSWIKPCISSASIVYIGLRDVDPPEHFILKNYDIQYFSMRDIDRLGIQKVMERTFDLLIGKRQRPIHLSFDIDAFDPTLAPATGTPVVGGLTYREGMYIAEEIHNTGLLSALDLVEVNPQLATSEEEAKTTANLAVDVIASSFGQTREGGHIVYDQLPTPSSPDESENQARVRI

[6] = molecular target: T3, Proteasome subunit beta (Trypanosoma cruzi) (UniProt O96673); assay: Trypanosoma cruzi proteasome chymotrypsin-like activity (TcProtChymo) assay.; also: in the data most compounds retested in dose-response had high values; assay type: functional; conditions: 9.37 µM
T3 sequence (whole entry): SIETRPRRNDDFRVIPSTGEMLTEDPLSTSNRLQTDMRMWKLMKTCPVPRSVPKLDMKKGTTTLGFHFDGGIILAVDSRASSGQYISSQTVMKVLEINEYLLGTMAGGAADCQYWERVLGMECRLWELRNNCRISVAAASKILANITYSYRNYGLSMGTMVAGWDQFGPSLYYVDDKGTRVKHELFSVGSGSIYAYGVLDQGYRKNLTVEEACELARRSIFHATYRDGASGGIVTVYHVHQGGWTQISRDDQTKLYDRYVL

Homo sapiens = organism: Homo sapiens; assay: To identify inhibition of the IFN signalling (Jak-Stat) pathway via expression of an eGFP reporter gene under the control of an IFN-stimulated response element (ISRE) containing MxA promoter.; assay type: functional; conditions: 30 µM
[7] = molecular target: T4, Tyrosyl-tRNA synthetase, putative (Trypanosoma cruzi (strain CL Brener)) (UniProt Q4DSP6); assay: Trypanosoma cruzi tyrosyl tRNA synthetase (TcYRS) _High Tyrosine SOP; assay type: functional; conditions: 30 µM; also: in the data most compounds retested in dose-response had high values
T4 sequence (whole entry): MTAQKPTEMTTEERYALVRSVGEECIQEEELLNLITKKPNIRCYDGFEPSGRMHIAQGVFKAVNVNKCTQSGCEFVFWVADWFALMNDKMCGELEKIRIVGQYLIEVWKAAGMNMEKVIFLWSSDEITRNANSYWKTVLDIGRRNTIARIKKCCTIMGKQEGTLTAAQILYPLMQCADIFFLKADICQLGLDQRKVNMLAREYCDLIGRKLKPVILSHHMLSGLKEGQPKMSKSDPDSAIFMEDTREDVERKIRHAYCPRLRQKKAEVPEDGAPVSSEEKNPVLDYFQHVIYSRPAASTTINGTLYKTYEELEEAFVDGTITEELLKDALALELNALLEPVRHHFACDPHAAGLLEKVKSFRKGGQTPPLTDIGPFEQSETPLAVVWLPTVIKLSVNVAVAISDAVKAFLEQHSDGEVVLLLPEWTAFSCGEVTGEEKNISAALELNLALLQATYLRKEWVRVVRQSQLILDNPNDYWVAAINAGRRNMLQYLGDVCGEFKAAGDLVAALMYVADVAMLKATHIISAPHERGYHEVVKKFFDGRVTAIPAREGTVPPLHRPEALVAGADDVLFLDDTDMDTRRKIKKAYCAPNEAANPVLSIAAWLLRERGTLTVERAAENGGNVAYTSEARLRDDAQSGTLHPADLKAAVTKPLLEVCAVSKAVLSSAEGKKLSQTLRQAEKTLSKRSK

[8] = molecular target: T4, Tyrosyl-tRNA synthetase, putative (Trypanosoma cruzi (strain CL Brener)); assay: Trypanosoma cruzi tyrosyl tRNA synthetase (TcYRS) SOP; assay type: functional; conditions: 30 µM
[9] = molecular target: Chromo domain-containing protein 1 (Saccharomyces cerevisiae (strain ATCC 204508 / S288c) (Baker's yeast)) (UniProt P32657); assay: ScCHD-1 Enzyme Inhibition Assay; assay type: functional; conditions: 30 µM; also: in the data most compounds retested in dose-response had high values
Chromo domain-containing protein 1 (Saccharomyces cerevisiae (strain ATCC 204508 / S288c) (Baker's yeast)), sequence (P32657 whole entry, the tested form may be a part): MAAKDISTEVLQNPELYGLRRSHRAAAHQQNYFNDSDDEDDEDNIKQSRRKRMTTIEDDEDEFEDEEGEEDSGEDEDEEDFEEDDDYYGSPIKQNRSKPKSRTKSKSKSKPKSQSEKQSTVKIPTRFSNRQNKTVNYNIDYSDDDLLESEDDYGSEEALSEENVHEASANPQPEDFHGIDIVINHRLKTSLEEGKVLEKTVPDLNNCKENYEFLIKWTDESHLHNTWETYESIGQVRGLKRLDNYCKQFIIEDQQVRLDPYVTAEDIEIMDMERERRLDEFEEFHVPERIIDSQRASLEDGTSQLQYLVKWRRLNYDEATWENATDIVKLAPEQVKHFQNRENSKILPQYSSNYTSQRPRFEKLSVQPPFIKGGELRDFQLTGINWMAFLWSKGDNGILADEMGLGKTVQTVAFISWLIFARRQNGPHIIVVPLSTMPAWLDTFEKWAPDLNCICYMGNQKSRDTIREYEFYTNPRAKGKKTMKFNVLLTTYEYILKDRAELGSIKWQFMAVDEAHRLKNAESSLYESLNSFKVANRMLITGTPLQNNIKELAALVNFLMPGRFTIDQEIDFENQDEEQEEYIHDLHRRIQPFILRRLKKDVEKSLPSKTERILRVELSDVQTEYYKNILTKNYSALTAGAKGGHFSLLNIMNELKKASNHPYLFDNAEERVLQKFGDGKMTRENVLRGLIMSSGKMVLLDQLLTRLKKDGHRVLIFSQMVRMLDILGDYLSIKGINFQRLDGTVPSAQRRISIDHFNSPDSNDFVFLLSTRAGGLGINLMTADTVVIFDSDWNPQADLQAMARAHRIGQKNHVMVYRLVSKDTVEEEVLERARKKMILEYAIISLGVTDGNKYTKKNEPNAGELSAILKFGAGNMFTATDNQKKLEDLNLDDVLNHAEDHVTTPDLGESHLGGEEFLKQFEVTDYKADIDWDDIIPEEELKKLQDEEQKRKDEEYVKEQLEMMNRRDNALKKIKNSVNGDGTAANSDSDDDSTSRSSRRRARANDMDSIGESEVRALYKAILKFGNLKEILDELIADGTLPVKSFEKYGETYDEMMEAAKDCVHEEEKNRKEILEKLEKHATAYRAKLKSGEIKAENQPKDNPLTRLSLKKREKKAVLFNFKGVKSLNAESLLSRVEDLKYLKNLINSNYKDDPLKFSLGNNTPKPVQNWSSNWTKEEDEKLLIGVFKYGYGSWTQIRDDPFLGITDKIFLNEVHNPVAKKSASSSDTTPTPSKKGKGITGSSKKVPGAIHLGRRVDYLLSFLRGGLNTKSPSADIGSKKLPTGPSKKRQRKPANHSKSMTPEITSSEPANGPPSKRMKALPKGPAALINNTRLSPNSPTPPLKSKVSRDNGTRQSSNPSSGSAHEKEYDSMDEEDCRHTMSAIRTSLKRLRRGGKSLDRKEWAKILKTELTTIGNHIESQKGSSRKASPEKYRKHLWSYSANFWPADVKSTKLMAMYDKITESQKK

Protein translocase subunit SecA (Escherichia coli (strain K12)), sequence (P10408 whole entry): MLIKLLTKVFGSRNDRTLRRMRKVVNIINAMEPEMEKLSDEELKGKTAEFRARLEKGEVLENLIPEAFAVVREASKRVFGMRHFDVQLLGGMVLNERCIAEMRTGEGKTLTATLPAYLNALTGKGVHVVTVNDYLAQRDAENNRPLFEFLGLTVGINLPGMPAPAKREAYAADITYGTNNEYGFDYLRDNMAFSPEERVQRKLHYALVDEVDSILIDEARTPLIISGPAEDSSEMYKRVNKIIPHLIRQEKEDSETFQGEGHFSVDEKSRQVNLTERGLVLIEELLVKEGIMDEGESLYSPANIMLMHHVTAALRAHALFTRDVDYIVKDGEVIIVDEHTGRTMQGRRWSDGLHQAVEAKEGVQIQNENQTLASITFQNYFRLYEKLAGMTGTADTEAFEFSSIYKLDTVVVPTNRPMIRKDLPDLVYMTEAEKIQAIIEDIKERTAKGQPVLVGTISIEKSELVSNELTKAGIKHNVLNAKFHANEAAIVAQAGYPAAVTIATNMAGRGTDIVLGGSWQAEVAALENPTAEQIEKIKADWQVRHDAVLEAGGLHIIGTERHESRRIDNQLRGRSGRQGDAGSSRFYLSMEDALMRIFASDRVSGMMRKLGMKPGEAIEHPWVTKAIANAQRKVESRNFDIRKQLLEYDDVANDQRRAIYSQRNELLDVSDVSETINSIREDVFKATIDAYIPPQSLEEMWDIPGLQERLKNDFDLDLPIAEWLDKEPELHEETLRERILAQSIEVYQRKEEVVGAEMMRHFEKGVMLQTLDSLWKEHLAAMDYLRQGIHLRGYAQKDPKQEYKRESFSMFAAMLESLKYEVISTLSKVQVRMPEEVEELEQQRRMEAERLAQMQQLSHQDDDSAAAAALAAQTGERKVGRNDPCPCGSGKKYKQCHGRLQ

| SMILES | Percent Effect [1] [%] | Percent Effect [2] [%] | Percent Effect [3] [%] | Percent Effect [4] [%] | Percent Effect (Trypanosoma cruzi) [%] | Percent Effect [5] [%] | Percent Effect [6] [%] | Percent Effect (Homo sapiens) [%] | Percent Effect [7] [%] | Percent Effect [8] [%] | Percent Effect [9] [%] |
| --- | --- | --- | --- | --- | --- | --- | --- | --- | --- | --- | --- |
| CC(C)c1nnc(NC(=O)NCc2ccc(CO)c(F)c2)s1 | -5.17 | 11.4 | -2.17 | -0.945 | -1.95 | 3.66 | 11.8 | 26.1 | -5.21 | -2.53 | -11.2 |
| COc1ccccc1CC(=O)NCCCN1CCCC1C(=O)N(C)C (configuration not stated) | -0.00806 | 8.22 | -2.99 | 6.95 | 2.35 | 8.64 | 18.6 | -15.4 | 6.45 | -2.5 | -6.6 |
| Cc1nn(C)c(C)c1C1CCCN1Cc1cccc(C(N)=O)c1 (configuration not stated) | 2.51 | 0 | -3.2 | 12.2 | -4.63 | 3.04 | 9.26 | 8.29 | 2.46 | -1.27 | 0.624 |
| CC(=O)Nc1nc(CN2CCCC2Cn2cncn2)cs1 (configuration not stated) | -7.57 | 13 | -6.56 | 16.5 | 10.3 | 2.85 | 9.29 | 18.8 | 9.71 | 26.8 | -12.8 |
| CS(=O)(=O)c1snnc1C1CCN(Cc2ccncc2)CC1 | -6.59 | 4.05 | 2.28 | -0.45 | -3.75 | -2.09 | 9.83 | 23.2 | 0 | 1.3 | 5.8 |
| Cc1ccc(C)c(CNC(=O)NC(C)(C(=O)O)c2ccco2)c1 (configuration not stated) | -5.53 | 21.1 | -0.592 | 12.2 | 8.12 | -5.75 | 5.33 | 5.04 | 5.42 | 16.1 | -4.02 |
| CCc1cnc(C)nc1NCCN1CCCCCC1 | -0.998 | 5.2 | -1.3 | 10.8 | -0.295 | 0 | 14.3 | 0.592 | 14 | 16.1 | -4.71 |
| CNC(=O)[C@H]1C[C@@H]2CN(C(=O)Nc3ccc(F)cc3)C[C@H]1O2 | -1.87 | 13 | 7.85 | 4.28 | 1.28 | 9.68 | 9.05 | 18.3 | 7.41 | 16.7 | -7.08 |
| COCC(=O)N(C)Cc1ccc(Cl)c(Cl)c1 | -4.08 | -2.63 | 8.5 | 7.96 | -3.21 | -5.92 | 21.2 | 10.7 | 0 | 2.6 | -8.73 |
| O=C(CN1CCCCC1C1OCCO1)Nc1ccc(F)c(F)c1 (configuration not stated) | -3.75 | 5.41 | 1.85 | -4.88 | -1.95 | 0 | 6.68 | 17.6 | 1.98 | 6.1 | 2.05 |
| c1ccc(Cn2cncn2)c(CNCC2CNc3ccnn3C2)c1 (configuration not stated) | 0.235 | 20.8 | -8.08 | 4.1 | 10.3 | 1.78 | 8.45 | 12.4 | 12.6 | 21.9 | -7.41 |
| CCC(OC)C(=O)N1CCc2nc(NC)nc(C(=O)N3CCCC3)c2C1 (configuration not stated) | -2.18 | 2.74 | -1.95 | 7.16 | -1.39 | -9.58 | 15.5 | 19.2 | 5.21 | 16.1 | -3.16 |
| O=C(O)c1ccc(S(=O)(=O)Nc2ccc(Cl)c(F)c2)c(F)c1 | -2.14 | -2.7 | -7.96 | 15.3 | 1.04 | 1.6 | -1.08 | 8.28 | -13.3 | -18.5 | -4.26 |
| CC(C)N1CCC(CNCc2c[nH]nc2C(C)(C)C)C1 (configuration not stated) | -2.43 | 29.7 | -3.65 | -3.23 | 5.19 | -14.4 | 17.1 | 22 | 9.36 | 23.5 | -10.6 |
| CCn1cc(CN2CCC(c3nnc(CN(C)C)n3CC)CC2)cn1 | 0.381 | 10.4 | 3.2 | 6.14 | -4.03 | -1.38 | 14 | 4.82 | 2.15 | 6.17 | 0.0159 |
| CC1CN(Cc2nccn2C)CCN1c1ccc2nncn2n1 (configuration not stated) | -5.26 | 10.4 | -8.38 | 12.5 | 5.62 | 2.85 | 9.29 | 7.44 | 5.83 | 21.9 | -9.26 |
| CCC1=N[C@@]2(CC[C@@H]3CN(C(=O)NC(C)C)C[C@@H]32)C(=O)N1C | -5.93 | 18.9 | -5.97 | 2.32 | 3.12 | 2.92 | 10.9 | 1.5 | 3.96 | 18.3 | -6.51 |
| CC(=O)N1CCCC1c1ccc(C(=O)N2CCOCC2)s1 (configuration not stated) | -6.72 | -2.7 | 2.48 | -7.62 | -4.2 | -2.23 | -0.601 | 26.2 | -2.15 | -3.7 | 4.51 |
| Cn1cnnc1C1CCCN(C(=O)c2ccccc2Cl)C1 (configuration not stated) | -3.26 | 18.2 | -0.796 | -3.37 | 1.67 | 0.632 | 5.74 | 6.09 | 11.4 | 25.9 | -17.8 |
| Cc1ccn(-c2ccccc2NCc2ccccn2)n1 | -1.21 | 0 | 23.2 | 4.37 | 3.13 | 2.27 | 0.532 | 2.69 | 4.3 | 10 | -1.77 |
| c1cncc(-c2ccc3c(c2)C2(CC3)CCN(c3nncs3)CC2)c1 | -0.421 | 0 | 3.46 | 8.96 | 5.56 | 1.6 | 14.5 | 47.4 | 14.6 | 8.64 | 2.02 |
| CCOc1cc(C(=O)N2CCCC(n3cncn3)C2)ccc1C (configuration not stated) | 2.65 | -8.11 | 0.403 | -1.22 | -1.21 | 1.66 | -7.18 | 4.36 | 0.99 | 1.22 | 11.6 |
